Experimental data taken from the supplement of paper PMC8728848.
About 410 targets per protein were measured; listed, in parts, are those with the strongest signals and a random draw of the rest.

How the values were obtained:
Assay in all cases: glycan array binding signal (z-score within array); higher = stronger binding
Details in all cases: glycan notation: IUPAC condensed, linker removed
[1] = target: GlcNAc(a1-4)Gal(b1-4)GlcNAc
Summary of the method: (§1)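 Arrays were curated from the Consortium for Functional Glycomics database, 3228 in total, and kept only where the protein sequence was available. Binding is expressed as a within-array Z-score. This score was averaged across arrays of the same protein sequence at different concentrations or buffers and across linkers, and negative values can be read as non-binding.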

[2] = target: GlcNAc(a1-4)Gal(b1-4)GlcNAc(b1-3)Gal(b1-4)GlcNAc(b1-3)Gal(b1-4)GlcNAc
Summary of the method: as §1

[3] = target: GlcNAc(b1-2)[GlcNAc(b1-4)]Man(a1-3)[GlcNAc(b1-2)Man(a1-6)]Man(b1-4)GlcNAc(b1-4)GlcNAc
Summary of the method: as §1

[4] = target: GlcNAc(b1-2)[GlcNAc(b1-6)]Man(a1-6)[GlcNAc(b1-2)Man(a1-3)]Man(b1-4)GlcNAc(b1-4)GlcNAc
Summary of the method: as §1

[5] = target: GlcNAc(b1-2)[GlcNAc(b1-6)]Man(a1-6)[GlcNAc(b1-2)Man(a1-3)]Man(b1-4)GlcNAc(b1-4)[Fuc(a1-6)]GlcNAc
Summary of the method: as §1

[6] = target: GlcNAc(b1-3)Gal(b1-4)GlcNAc(b1-3)Gal(b1-4)GlcNAc
Summary of the method: as §1

[7] = target: GlcNAc(b1-3)Gal(b1-4)GlcNAc(b1-3)Gal(b1-4)GlcNAc(b1-2)Man(a1-3)[GlcNAc(b1-3)Gal(b1-4)GlcNAc(b1-3)Gal(b1-4)GlcNAc(b1-2)Man(a1-6)]Man(b1-4)GlcNAc(b1-4)GlcNAc
Summary of the method: as §1

[8] = target: GlcNAc(b1-3)Gal(b1-4)GlcNAc(b1-3)Gal(b1-4)GlcNAc(b1-3)GalNAc
Summary of the method: as §1

[9] = target: GlcNAc(b1-3)Gal(b1-4)GlcNAc(b1-3)[GlcNAc(b1-3)Gal(b1-4)GlcNAc(b1-3)]GalNAc
Summary of the method: as §1

GlcNAc(b1-3)Man = target: GlcNAc(b1-3)Man
Summary of the method: as §1

[10] = target: GlcNAc(b1-6)Gal(b1-4)GlcNAc
Summary of the method: as §1

GlcNAc(b1-6)GalNAc = target: GlcNAc(b1-6)GalNAc
Summary of the method: as §1

Kdn(a2-3)Gal(b1-4)Glc = target: Kdn(a2-3)Gal(b1-4)Glc
Summary of the method: as §1

[11] = target: Man(a1-2)Man(a1-6)[Man(a1-3)]Man(a1-6)[Man(a1-2)Man(a1-2)Man(a1-3)]Man
Summary of the method: as §1

Man(a1-3)[Man(a1-6)]Man = target: Man(a1-3)[Man(a1-6)]Man
Summary of the method: as §1

[12] = target: Neu5Ac(a2-3)Gal(b1-3)GalNAc
Summary of the method: as §1

[13] = target: Neu5Ac(a2-3)Gal(b1-3)GlcNAc(b1-3)Gal(b1-3)GlcNAc
Summary of the method: as §1

[14] = target: Neu5Ac(a2-3)Gal(b1-3)GlcNAc(b1-6)GalNAc
Summary of the method: as §1

[15] = target: Neu5Ac(a2-3)Gal(b1-4)GlcNAc(b1-3)Gal
Summary of the method: as §1

[16] = target: Neu5Ac(a2-3)Gal(b1-4)GlcNAc(b1-3)Gal(b1-3)GlcNAc
Summary of the method: as §1

[17] = target: Neu5Ac(a2-3)Gal(b1-4)GlcNAc(b1-3)Gal(b1-4)GlcNAc(b1-3)[Neu5Ac(a2-3)Gal(b1-4)GlcNAc(b1-3)Gal(b1-4)GlcNAc(b1-6)]GalNAc
Summary of the method: as §1

[18] = target: Neu5Ac(a2-6)Gal(b1-4)GlcNAc(b1-2)Man(a1-3)[Neu5Ac(a2-6)Gal(b1-4)GlcNAc(b1-2)Man(a1-6)]Man(b1-4)GlcNAc(b1-4)[Fuc(a1-6)]GlcNAc
Summary of the method: as §1

[19] = target: Neu5Ac(a2-6)Gal(b1-4)GlcNAc(b1-2)Man(a1-6)[Man(a1-3)]Man(b1-4)GlcNAc(b1-4)GlcNAc
Summary of the method: as §1

[20] = target: Neu5Ac(a2-6)Gal(b1-4)GlcNAc(b1-3)Gal(b1-4)GlcNAc(b1-3)GalNAc
Summary of the method: as §1

[21] = target: Neu5Ac(a2-6)Gal(b1-4)GlcNAc(b1-3)Gal(b1-4)[Fuc(a1-3)]GlcNAc(b1-3)Gal(b1-4)[Fuc(a1-3)]GlcNAc
Summary of the method: as §1

[22] = target: Neu5Ac(a2-6)Gal(b1-4)GlcNAc(b1-3)[Neu5Ac(a2-6)Gal(b1-4)GlcNAc(b1-6)]GalNAc
Summary of the method: as §1

[23] = target: Neu5Ac(a2-6)Gal(b1-4)GlcNAc6S
Summary of the method: as §1

Neu5Ac(a2-8)Neu5Ac = target: Neu5Ac(a2-8)Neu5Ac
Summary of the method: as §1

[24] = target: Neu5Ac(b2-6)Gal(b1-4)GlcNAc
Summary of the method: as §1

[25] = target: Neu5Ac9Ac(a2-6)Gal(b1-4)GlcNAc
Summary of the method: as §1

[26] = target: Neu5Gc(a2-6)Gal(b1-4)GlcNAc
Summary of the method: as §1

B1: PpFlo1 (Pichia pastoris) (protein)
chain: MGSSHHHHHHSSGLVPRGSHMQESGDGDISDSAYACDIDATRYDGFNATIYEFQPGDGRLTRDPVFMSTGYLNRTQLHSITGVTDPGFSIYTPGVPTTTLYGIPNVNWENLLLELKGYFRAEVSGDYGLSLRNIDDSAILFFGKETAFQCCNENSISNEASTDYSLFTIFRQEGDETTNLDSFTYTQYLEAGKYYPVRTFFVNIERHAVFNFTMTLPDGTELTDFHNYIYQFGALDEEQCQA
[1]
  glycan array binding signal (z-score): 0.008
[2]
  glycan array binding signal (z-score): 0.046
[3]
  glycan array binding signal (z-score): -0.171
[4]
  glycan array binding signal (z-score): -0.18
[5]
  glycan array binding signal (z-score): 0.03
[6]
  glycan array binding signal (z-score): 0.551
[7]
  glycan array binding signal (z-score): 0.609
[8]
  glycan array binding signal (z-score): -0.514
[9]
  glycan array binding signal (z-score): -0.39
GlcNAc(b1-3)Man
  glycan array binding signal (z-score): 1.9
[10]
  glycan array binding signal (z-score): -0.375
GlcNAc(b1-6)GalNAc
  glycan array binding signal (z-score): -0.373
Kdn(a2-3)Gal(b1-4)Glc
  glycan array binding signal (z-score): -0.2
[11]
  glycan array binding signal (z-score): -0.565
Man(a1-3)[Man(a1-6)]Man
  glycan array binding signal (z-score): -0.074
[12]
  glycan array binding signal (z-score): -0.261
[13]
  glycan array binding signal (z-score): -0.308
[14]
  glycan array binding signal (z-score): -0.067
[15]
  glycan array binding signal (z-score): -0.31
[16]
  glycan array binding signal (z-score): -0.004
[17]
  glycan array binding signal (z-score): 0.078
[18]
  glycan array binding signal (z-score): 0.148
[19]
  glycan array binding signal (z-score): -0.445
[20]
  glycan array binding signal (z-score): -0.424
[21]
  glycan array binding signal (z-score): 0.701
[22]
  glycan array binding signal (z-score): 0.261
[23]
  glycan array binding signal (z-score): 2.26
Neu5Ac(a2-8)Neu5Ac
  glycan array binding signal (z-score): 0.146
[24]
  glycan array binding signal (z-score): 0.76
[25]
  glycan array binding signal (z-score): -0.44
[26]
  glycan array binding signal (z-score): 0
